# Assay results taken from paper PMC4336329 (PLoS ONE, 2015).
# Screen size: about 310,000 compounds; about 14,000 (4.5%) showed an effect of 50% or more. Effects have a minus sign here. Many of the other results were omitted from the sample, so strong results are more common in it than they were.
# Molecular target: human ether-à-go-go-related gene (hERG) potassium channel (human, UniProt Q12809)
# Experiment: primary screen, population patch clamp on CHO cells stably expressing hERG; higher = less effect of the substance
# 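Further: peak tail current of the secondary pulse compared with the same well before compound.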
# Chain of human ether-à-go-go-related gene (hERG) potassium channel (Q12809 whole entry, looked up): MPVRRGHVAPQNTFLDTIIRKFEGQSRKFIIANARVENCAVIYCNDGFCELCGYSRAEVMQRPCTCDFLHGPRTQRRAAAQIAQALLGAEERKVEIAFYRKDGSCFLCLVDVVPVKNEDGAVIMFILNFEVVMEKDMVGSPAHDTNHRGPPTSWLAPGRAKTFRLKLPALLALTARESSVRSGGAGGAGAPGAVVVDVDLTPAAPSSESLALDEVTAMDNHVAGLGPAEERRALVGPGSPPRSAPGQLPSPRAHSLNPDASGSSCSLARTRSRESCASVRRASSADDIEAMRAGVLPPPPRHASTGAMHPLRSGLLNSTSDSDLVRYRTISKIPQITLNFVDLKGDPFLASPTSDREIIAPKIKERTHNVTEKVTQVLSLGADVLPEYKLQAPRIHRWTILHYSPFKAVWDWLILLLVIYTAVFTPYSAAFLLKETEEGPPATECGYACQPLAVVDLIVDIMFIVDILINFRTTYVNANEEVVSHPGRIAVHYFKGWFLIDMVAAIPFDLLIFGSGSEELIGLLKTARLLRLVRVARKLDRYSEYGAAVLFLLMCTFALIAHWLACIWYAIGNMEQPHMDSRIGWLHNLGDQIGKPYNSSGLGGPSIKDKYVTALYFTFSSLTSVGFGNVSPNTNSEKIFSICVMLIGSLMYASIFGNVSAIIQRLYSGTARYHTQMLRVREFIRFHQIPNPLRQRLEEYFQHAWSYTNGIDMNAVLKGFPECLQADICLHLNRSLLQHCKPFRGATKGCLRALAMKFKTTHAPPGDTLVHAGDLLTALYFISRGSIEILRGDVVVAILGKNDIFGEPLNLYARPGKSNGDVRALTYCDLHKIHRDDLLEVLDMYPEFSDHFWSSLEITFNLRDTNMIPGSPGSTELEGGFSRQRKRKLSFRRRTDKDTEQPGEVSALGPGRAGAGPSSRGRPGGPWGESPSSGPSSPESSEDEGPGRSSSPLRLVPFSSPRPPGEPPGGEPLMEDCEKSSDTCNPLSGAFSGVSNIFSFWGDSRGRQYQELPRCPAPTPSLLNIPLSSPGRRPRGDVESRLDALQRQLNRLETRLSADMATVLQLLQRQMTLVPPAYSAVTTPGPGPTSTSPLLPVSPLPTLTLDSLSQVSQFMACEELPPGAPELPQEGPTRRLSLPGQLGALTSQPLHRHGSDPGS
row,Compound,"hERG current change (%, negative = inhibition) at 10uM"
1,CCC(C)NC(=O)c1ccc(CSCc2ccc(Cl)cc2)o1 (stereo not drawn),-38.9%
2,O=C(Nc1ccc(C2=NCCN2)cc1)c1ccc(C(=O)Nc2ccc(C3=NCCN3)cc2)c([N+](=O)[O-])c1,20.1%
3,Cc1c(NC(=O)c2cccs2)c(=O)n(-c2ccccc2)n1C,3.8%
4,O=C(NCc1cccnc1)c1cc(Sc2cccc(Cl)c2)nc2ccccc12,-15.4%
5,O=C(c1cc(COc2ccc(F)cc2Cl)on1)N1CC[C@@H]2CCCC[C@H]2C1,12.6%
6,Cc1ccc(NC(=O)CSc2nc3ccccc3c(=O)n2CCCC(=O)NCCCN2CCOCC2)cc1,-52.6%
7,CC1CCCC(C)N1C(=C(Cl)Cl)C(=C1SCCS1)[N+](=O)[O-] (stereo not drawn),16.7%
8,c1cnc2ccc(C(c3nnnn3C3CCCC3)N3CCSCC3)cc2c1 (stereo not drawn),-3.72%
9,COC(=O)C1=C(C(=O)OC)N2C=CC=CC2(C)C(C(=O)OC)=C1C(=O)OC (stereo not drawn),-5.49%
10,CN(C)c1cc(N)c2c(n1)CCC2.O=C(O)c1cncc(O)c1,-10.8%
11,COC(=O)CN(C(=S)Nc1ccccc1)C1CC(=O)N(c2ccc(OC)cc2)C1=O (stereo not drawn),-6.5%
12,CSCCC(NC(=O)c1ccc(Cl)cc1Cl)C(=O)NNC(=O)c1csc(N2CCOCC2)n1 (stereo not drawn),-56.8%
13,COc1cccc(-n2c(=S)sc3c(=O)n(-c4ccccc4C)c(SCC(=O)O)nc32)c1,16.5%
14,S=c1[nH]nc(Cc2cccs2)n1-c1cccc2ccccc12,-10.4%
15,NC(=O)c1ccsc1NC(=O)c1coc2ccccc2c1=O,-2.56%
16,CC(C)(C)c1ccc(C(=O)Nc2cccnc2)cc1,-18.7%
17,COC(=O)C1=C(CCc2ccccc2)NC(=O)NC1c1ccc(Cl)cc1 (stereo not drawn),-9.59%
18,CCN(CC)Cc1c(O)ccc2c(=O)c(-c3ccccc3)coc12.Cl,-1.91%
19,CCCCc1nnc(NC(=O)CSCc2cc(=O)n3cc(C)sc3n2)s1,5.31%
20,Cc1ccc2c(CN3CCN(Cc4ccccc4)CC3)cc(=O)oc2c1,-78.9%
21,CN(C)C(CNc1ccc(S(C)(=O)=O)cc1[N+](=O)[O-])c1ccccc1 (stereo not drawn),-12.6%

row,Compound,"hERG current change (%, negative = inhibition) at 10uM"
1,COC(=O)c1sc(S(=O)(=O)Nc2ccc(Br)cc2)c(C(=O)OC)c1C,2.75%
2,COc1ccc2nc(NC(=O)C3CC(=O)N(c4ccccc4)C3)sc2c1 (stereo not drawn),-51.7%
3,C=CCOC(=O)C(=O)/C=C/c1c(C)n(C)n(-c2ccccc2)c1=O,27.2%
4,CCc1nc2ccc(C(=O)N3CCN(c4ccc(Cl)cc4)CC3)cc2nc1CC,-6.46%
5,COc1ccc([C@H]2CC(=O)C=C(c3ccc(CO)cc3)C2)cc1,-4.98%
6,CC(=O)Nc1ccc(N2C(=O)c3ccc(C(=O)Nc4nnc(SCc5ccc(F)cc5)s4)cc3C2=O)cc1,13.4%
7,O=C(C#Cc1ccccc1)NCc1ccccc1F,-2.39%
8,Oc1ccccc1N1CCN(c2ncnc3scc(-c4ccccc4)c23)CC1,4.04%
9,COc1ccc(NC(=O)c2cc(-c3ccccn3)nc3ccccc23)cc1S(=O)(=O)N(C)C,-16.6%
10,COCCNC(=O)c1c(N)n(-c2cccc(C)c2)c2nc3ccccc3nc12,-24.7%
11,CC1CN(c2ccc([N+](=O)[O-])cc2C(=O)N2CCOCC2)CC(C)N1 (stereo not drawn),-9.17%
12,COc1ccccc1N1CCN(CCC(=O)Nc2ccc(F)cc2)CC1,-19.3%
13,CCOC(=O)C1CCN(S(=O)(=O)c2ccc3oc(=O)ccc3c2)CC1,-77%
14,CCOC(=O)c1ccc(NS(=O)(=O)c2c(C)[nH]c(C)c2C(=O)N2CCCCC2)cc1,7.73%
15,CC(C)Cn1c(SCC(=O)c2ccc(Cl)s2)nnc1-c1ccco1,-76.7%
16,O=C(/C=C/c1ccco1)Nc1sc2c(c1C(=O)O)CCC2,-2.95%
17,CCOC(=O)c1cnc(SCc2nc(N)nc(Nc3ccccc3OC)n2)nc1N,-2.39%
18,OCCC1CN(Cc2nc3ccccc3s2)CCN1CCc1ccccc1 (stereo not drawn),-77.7%
19,N#Cc1c(Oc2ccc3ccccc3c2)sc(C(=O)c2ccccc2)c1N,11.1%
20,CC(C)c1cc(C(=O)NCCc2ccccc2)no1,-40.1%
21,CC(O)c1nc2ccccc2n1CC(=O)Nc1ccc2c(c1)OCCO2 (stereo not drawn),-4.28%

row,Compound,"hERG current change (%, negative = inhibition) at 10uM"
1,Cn1c(SCC(=O)Nc2ccc(Cl)cc2F)nnc1-c1ccco1,-59.4%
2,Cc1c(/C=N/NC(N)=O)c2ccccn2c1C(=O)c1ccc(F)cc1,-5.23%
3,O=C(CSc1nncn1-c1ccccc1)Nc1ccccc1,-0.536%
4,Nc1c(C(=O)O)cnc2nc(N3CCOCC3)nn12,21.7%
5,CCCCCCN1CCN(c2ccc(Cl)cc2)CC1,-66.9%
6,O=C(NCCc1ccccc1)C1CCN(S(=O)(=O)c2cccs2)CC1,-2.14%
7,Cc1ccc(NC(=S)N(CCCN2CCC(C)CC2)Cc2ccco2)cc1,-72%
8,CCCn1[nH]cc(SC)c(=O)c1=O,-5.83%
9,CCO[C@H]1OC(C(=O)NCc2nc3ccccc3[nH]2)=C[C@@H](c2cn(C(C)=O)c3ccccc23)[C@@H]1CCCO,-49.7%
10,Cc1ccc(-c2csc3ncnc(N4CCN(Cc5ccccc5)CC4)c23)cc1,18%
11,CC(=O)c1ccc(N2CCN(C(=O)c3ccco3)CC2)c(F)c1,-25.2%
12,COc1ccc(S(=O)(=O)Nc2ccc(S(=O)(=O)NCC3CCCO3)cc2)cc1 (stereo not drawn),6.4%
13,Cc1sc(NC(=O)C2=COCCO2)nc1-c1ccc(Cl)cc1,13%
14,O=C(CN1CCOCC1)NNc1nc(-c2ccccc2)c2cc(Br)ccc2n1,-38.7%
15,COC(=O)c1ccc(NC(=O)CN2CCCC2)cc1,5.33%
16,Cc1c(OCC(N)=O)ccc2c(-c3ccccc3)cc(=O)oc12,5.53%
17,O=c1c2ccccc2nc(/C=C/c2ccc3c(c2)OCO3)n1-c1cccc(O)c1,-7.38%
18,CC1(C)C/C(=N\NC(=S)Nc2ccccc2F)c2cc(O)ccc2O1,-18.8%
19,COc1cccc(CN(C)C(=O)c2ccc(NS(=O)(=O)c3ccc(F)cc3)cc2)c1OC,-9.34%
20,CC(=O)N1N=C(c2cccc([N+](=O)[O-])c2)OC1(C)CC(=O)Nc1ccccc1 (stereo not drawn),-12%
21,O=C(NCC1CCCN(Cc2ccc3nonc3c2)C1)c1ccc(F)cc1 (stereo not drawn),-60.8%

row,Compound,"hERG current change (%, negative = inhibition) at 10uM"
1,CN(C)CCCN(C(=O)c1ccc(S(=O)(=O)N2CCc3ccccc3C2)cc1)c1nc2ccc(F)cc2s1.Cl,1.76%
2,O=C(c1ccc2c(=O)n3c(nc2c1)CCCCC3)N1CCN(c2ccc(F)cc2)CC1,-42.1%
3,CCN(CC)CCNC(=S)Nc1ccc2nc(N3CCN(C)CC3)cc(C)c2c1,-1.04%
4,CSc1ccccc1OCc1cc(C(=O)N(C)C(C)c2nc(C)cs2)no1 (stereo not drawn),-63.6%
5,CC1CCc2nn(CC(=O)NCCCN3CCCC3=O)cc2C1 (stereo not drawn),10.2%
6,COc1ccc(NC(=O)CN2CCN(c3ccccc3F)CC2)cc1,-18.1%
7,Cc1ccc(NC(=O)CS(=O)(=O)c2c[nH]c3ccccc23)c(C)c1,11.9%
8,Nc1nccnc1C(=O)OCC(=O)c1ccc[nH]1,-0.119%
9,CCOC(=O)c1cc(-c2ccccc2)sc1NC(=O)C(C)C,13.8%
10,S=C(NCCc1ccccc1)N1CCCCC1,14.4%
11,CC(C)N(CCNS(=O)(=O)c1ccc(Cl)cc1)C(C)C.Cl,-28.1%
12,O=C(CN1CCN(c2ccc([N+](=O)[O-])cc2)CC1)c1ccccc1,-75%
13,COC(=O)CNC(=O)CNC(=O)c1nn(-c2ccc(OC)c(OC)c2)c(=O)c2ccccc12,18.1%
14,N#Cc1c(N)c(C(=O)c2ccc(Cl)cc2)n2c1CCC2,5.5%
15,COc1cccc(C(=O)Nc2ccc3nc(N4CCOCC4)cc(C)c3c2)c1,-55%
16,CCOC(=O)c1c(NC(=O)CCS(=O)(=O)c2ccccc2)sc2c1CCN(C)C2.Cl,-52.5%
17,COc1ccc(CN(CCCN2CCOCC2)C(=O)Nc2cccc(Cl)c2)cc1OC,-39.3%
18,CC(=O)Nc1ccc(S(=O)(=O)N2CCN(S(=O)(=O)c3ccccc3)CC2)cc1,11.7%
19,COc1ccc(Cl)cc1NC(=O)NCC1CCN(Cc2cc(C)ccc2C)CC1,-67.7%
20,O=C(c1cc(C2CC2)nn1-c1ccccc1)N1CCN(Cc2c(F)cccc2Cl)CC1,-36.6%
21,CC(C)CCN1CCN(Cc2ccsc2)CC1CCO (stereo not drawn),-6.33%
